Results: PubChem BioAssay (NCATS)
Results filed as inconclusive are left out. Entries that show only a call come without a potency. Activity calls are given as the source filed them. Calls come from the whole dose curve; as a rule, active = well fitted inhibition curve with a large enough effect; inconclusive = small, poorly fitted or top-dose-only effect; inactive = flat fitted curve, though single readings scatter.

Test: qHTS assay for small molecule disruptors of mitochondrial membrane potential screened against the NCATS CANVASS Library (AID 1347389); note: nearly all actives have a fitted effect of over 60% in size
Settings: HepG2 mitochondrial membrane potential, m-MPI red/green ratio, 1.5 h; series mostly up to 46.1 µM
Description: Natural products and their derivatives continue to be wellsprings of nascent therapeutic potential. However, many laboratories have limited resources for biological evaluation, leaving their previously isolated or synthesized compounds largely or completely untested. To address this issue, the Canvass library of natural products was assembled (https://tripod.nih.gov/canvass), in collaboration with academic and industry researchers, for quantitative high-throughput screening (qHTS) across a diverse set of cell-based and biochemical assays. The pure (>85% purity by liquid chromatography/mass spectrometry [LC/MS]) Canvass library of 346 natural products were submitted by 45 academic laboratories and companies around the world. We collected pure natural products to circumvent deconvolution and structure elucidation due to time and resource limitations. The library was formatted into 1536-well plates and evaluated in 50 qHTS (in an 11-pnt concentration series) bioassays with broad scope of disease-relevant mechanisms. The resulting data set from 50 different assays was then systematically analyzed to identify overall trends and specific natural products with interesting biological activities. Reported herein are the results of each individual qHTS and their corresponding assay protocol. In healthy cells, the mitochondria are polarized and mitochondrial-membrane potential indicator (m-MPI) accumulates in the mitochondria as red fluorescent aggregates (emission at 590 nm). As the mitochondrial membrane depolarizes, m-MPI red-colored J-aggregates are converted to green fluorescent monomers (emission at 535 nm) and released from mitochondria into the cytosol. In response to mitochondrial depolarization, the red-to-green fluorescence ratio decreases. National Center for Advancing Translational Sciences (NCATS), Rockville, MD National Institute of Health (NIH), Bethesda, Maryland
Mitochondrial membrane potential protocol: 2,000 HepG2 cells in 5 uL/well were dispensed into black, clear-bottom 1536-well plates using a Multidrop Combi (Thermo Scientific) dispenser. The assay plates were incubated overnight at 37C to allow cells to attach to the wells, followed by the transfer of 23 nL compound or DMSO vehicle by a pin tool (Kalypsys). The plates were incubated for 1 hr at 37C and 5% CO2, followed by the addition of 5 uL of 2X Mito-MPS dye (BD Biosciences) into each well using Flying Reagent Dispenser (Aurora Discovery) and then following 30 min incubation at 37C. Fluorescence intensity (490nm excitation and 535nm emission for monomers; and 540nm excitation and 590nm emissions for aggregates) was measured using an Envision plate reader.
Potency is the fitted concentration of half-maximal effect.

Structure (SMILES) | Potency
CNCCc1c[nH]c2ccccc12 | inactive
CC(=O)N[C@H]1CCN2CCC[C@H]12 | inactive
c1ccc2c3c([nH]c2c1)CNCC3 | inactive
CC=C1CN(C=O)[C@H]2C[C@@H]1[C@@H](C(=O)OC)[C@@]13CCOC21Nc1ccccc13 (stereo partly specified) | inactive
CNCCc1ccc(O)cc1 | inactive
C/C=C1/CN2CC[C@]34C(=Nc5ccccc53)[C@@H]2C[C@@H]1[C@H]4C(=O)OC | inactive
COC(=O)C1=C2Nc3ccccc3[C@@]23CCN2CC(C(C)=O)C1C[C@H]23 (stereo partly specified) | inactive
COc1ccc2c(c1)[nH]c1c(C)nccc12 | inactive
O=C(c1ccccc1O)c1[nH]c(Cl)c(Cl)c1-n1c(C(=O)c2ccccc2O)cc(Cl)c1Cl | 0.0933 µM (active)
CCCC[C@@H]1CC[C@H]2CCCC(CCC)N12 (stereo partly specified) | inactive
CCN1C[C@]2(C)CC[C@H](O)[C@]34C1C(C[C@H]23)[C@@]12CC[C@H](CC14)[C@](O)(COC(=O)c1ccc(OC)c(OC)c1)[C@H]2O (stereo partly specified) | inactive
CC[N@@+]1([O-])C[C@]2(C)CC[C@@H](O)[C@@]34C5C[C@H]6CC[C@@]5(C(C[C@H]23)C41)[C@H](O)[C@@]6(O)CO (stereo partly specified) | inactive
C=C1[C@@H](C)[C@H]2[C@H](Cc3ccccc3)NC(=O)[C@]23OC(=O)/C=C/[C@H](O)CCC[C@@H](C)C/C=C/[C@H]3[C@@H]1O | inactive
CCN1C[C@]2(C)CC[C@@H](O)[C@]34C1[C@H](C[C@H]23)C12CCC(CC14)[C@](O)(CO)[C@H]2O (stereo partly specified) | inactive
CC1=CC2CC[C@@H]3[C@@H](C)C[C@H](C)[C@@H](C1)N23 (stereo partly specified) | inactive
NCCc1ccccc1 | inactive

Structure (SMILES) | Potency
CO[C@@H](/C=C/CC/C=C/C(=O)O)[C@@H](O)[C@H](C)[C@@H](O)/C(C)=C/[C@H](C)C(=O)CCCC1CC(=O)NC(=O)C1 | inactive
CCC[C@H]1CC[C@H]2[C@H](C)CCC[C@H]2N1 | inactive
CNCCc1ccccc1 | inactive
CCC(=O)CCCCC[C@@H]1NC(=O)[C@H]2CCCCN2C(=O)[C@H]([C@@H](C)CC)NC(=O)[C@H](Cc2cn(OC)c3ccccc23)NC1=O | inactive
CN(C)Cc1c[nH]c2ccccc12 | inactive
COc1ccc2c3c([nH]c2c1)C(C)=NCC3 | inactive
C[C@]12CC(O)C3[C@@H](CCC4C[C@@H](O)CC[C@@]43CO)[C@@]1(O)CCC2C1=CC(=O)OC1 (stereo partly specified) | inactive
C[C@@H]1CC[C@@H](c2ccoc2)N2C[C@@]3(CC[C@@H]12)CS[C@@]1(CC[C@H]2[C@H](C)CC[C@@H](c4ccoc4)N2[C@@H]1O)C3 | 13.2 µM (active)
CO[C@H](c1ccccc1)[C@H]1NC(=O)C(C)NC(=O)C(C[C@@H](C)CO)N(C)C(=O)[C@@H](C(O)c2cn(C(C)(C)C3CO3)c3ccccc23)NC(=O)C(C(C)C=C(C)C)NC(=O)C(CC(C)C)N(C)C(=O)C(C(C)C)NC1=O (stereo partly specified) | inactive
CO[C@@H](/C=C/CC/C=C/C(=O)O)[C@@H](O)[C@H](C)/C=C(\C)[C@@H](O)[C@H](C)C(=O)CCCC1CC(=O)NC(=O)C1 | inactive
CCCCC[C@@H]1OC(=O)[C@@H](C)N(C)C(=O)[C@H](CCCCC)OC(=O)C(C)N(C)C(=O)[C@H](CCCCC)OC(=O)[C@@H](C)N(C)C(=O)[C@H](CCCCC)OC(=O)C(C)N(C)C1=O (stereo partly specified) | 4.17 µM (active)
COc1ccc(C23Oc4cc(OC)cc(OC)c4[C@](O)([C@H](c4ccccc4)C2C(=O)NCCCCNC(=O)c2ccccc2)[C@@H]3O)cc1 (stereo partly specified) | inactive
CN1C(=O)[C@]23CC4C(C)(C)[C@@]5(C[C@@]41CN2CC[C@@]3(C)O)C(=O)Nc1c5ccc2c1OC=CC(C)(C)O2 (stereo partly specified) | inactive
CC[C@@H]1CN2CC[C@@]3(O)C(=Nc4cccc(OC)c43)[C@@H]2C[C@@H]1/C(=C\OC)C(=O)OC | inactive
CC1=CC(=O)C2=C(C)C[C@H](O)[C@@H]3[C@H](OC(=O)[C@@H]3C)[C@@H]12 | inactive
